Screening data deposited in PubChem BioAssay by National Center for Advancing Translational Sciences (NCATS).
Hits are enriched below; roughly 19% of the tested compounds scored in any of these assays.
HT1080 IDH1KD tx: qHTS for induction of synthetic lethality in tumor cells producing 2HG: qHTS for the HT-1080-IDH1KD cell line. HT-1080 IDH1 knockdown viability, ATP luminescence, 48 h. Potency, µM (top dose mostly 46.1 µM), for the others: at the highest dose activity, negative = toxicity, actives largely listed as cytotoxic. hit rate 2% among 360,000. AID 686971, 2013;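 further: potency means the concentration at half of the fitted maximal effect; 0% = DMSO wells and -100% = cell-free medium wells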
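Luminescent ATP read-out (CellTiter-Glo, 10 min at room temperature) after 48 h compound exposure at 37 °C gave viability of IDH1-knockdown HT-1080 cells. Activity was normalised to DMSO and cell-free wells, then fitted as concentration-response curves.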
HT1080NT lethal: qHTS for induction of synthetic lethality in tumor cells producing 2HG: qHTS for the HT-1080-NT fibrosarcoma cell line. hit rate 1.6% among 360,000. HT-1080-NT fibrosarcoma viability, CellTiter-Glo ATP luminescence, 48 h. AID 686970, 2013. Potency, µM (highest dose often 46.1 µM), inactives show at the highest dose activity, negative = less viability, hits mostly cytotoxic;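 further: NT is the 2HG producing partner of a matched IDH1 knockdown line; potency means the concentration at half of the fitted maximal effect; 0% = DMSO-treated cells and -100% = media-only wells without cells; nearly all actives have a fitted effect of over 55% in size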
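Viability by CellTiter-Glo luminescence after 48 h compound exposure at 37C of HT-1080-NT cells (750/well, RPMI, 5% FBS). % activity scaled between DMSO wells and medium-only wells, then curve-fitted and categorized by curve class.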
IL-1B inflam inh: qHTS for Inhibitors of Inflammasome Signaling: IL-1-beta AlphaLISA Primary Screen; THP-1 LPS/ATP IL-1B secretion, AlphaLISA, 16 h; stronger effect = lower value; AID 743279, 2014; hit rate 4.7% among 360,000; activity change, % at 57.5 µM; in the data active means activity change below about -50%; inconclusive means mostly about -30% to -49%
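THP-1 cells pretreated 1 hr with compounds (up to 57.5 uM final), then stimulated with LPS (250 ng/mL final) plus ATP (1.25 mM final); secreted IL-1B measured by AlphaLISA after 16 hr, decreased signal indicating inhibition.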
uPA generation: qHTS for Inhibitors of Cell Surface uPA Generation; cell surface uPA generation assay, qHTS; Potency, µM (titrated, usually from 38.3 µM), for the others: at the top dose activity change, negative = inhibition, hits mostly inhibitors; hit rate 0.31% among 330,000; active means well fitted inhibition curve with a large enough effect; inconclusive means small, poorly fitted or top-dose-only effect; inactive means no such curve, though single readings can be large or run the other way; tested in mouse RAW 264.7 cells; further: potency means the concentration at half of the fitted maximal effect; nearly all actives have a fitted effect of over 55% in size
DT40 TDP1 no CPT: qHTS for Inhibitors of human tyrosyl-DNA phosphodiesterase 1 (TDP1): qHTS in cells in absence of CPT; hit rate 15% among 420,000; Potency, µM (series often up to 46.2 µM), without a hit: at the top dose activity change, negative = growth inhibition, usual class: inhibitors; DT40 Tdp1-/- hTDP1 cells, no CPT, ATP luminescence, 48 h; further: potency means the concentration at half of the fitted maximal effect; nearly all actives have a fitted effect of over 55% in size
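Growth of hTDP1-complemented DT40 Tdp1-knockout cells is measured by ATP luminescence after at least 48 hr compound exposure at 37 °C, with DMSO substituting for the 20 nM CPT used in the parallel screen.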
DT40 TDP1 CPT: qHTS for Inhibitors of human tyrosyl-DNA phosphodiesterase 1 (TDP1): qHTS in cells in presence of CPT; chicken DT40 Tdp1-/-;hTDP1 cells + 20 nM CPT, ATP luminescence, 48 h; Potency, µM (highest dose often 46.2 µM), inactives show top-dose activity change, negative = growth inhibition, most hits filed as inhibitors; hit rate 12% among 420,000; further: potency means the concentration at half of the fitted maximal effect; nearly all actives have a fitted effect of over 55% in size
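Chicken DT40 Tdp1-/- cells stably complemented with human TDP1 were seeded at 400 cells/well in medium containing 20 nM camptothecin, exposed to pin-transferred compounds, and grown at 37 °C for at least 48 hr. Viability was read as ATP luminescence.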
Active calls of the source: *; ? = inconclusive; · = no result given; [ ] = another dose, or the depositor's remark. Unless noted, the call rests on the fitted dose curve; in most records, active means well fitted curve in the direction sought with a large enough effect; inconclusive means small, poorly fitted or top-dose-only effect, or another doubt; inactive means no such curve, though single readings can be large; an effect the other way counts as inactive or inconclusive. Unless noted, on the % scale 0 is the no-effect control and ±100 the full control effect.

SMILES | HT1080 IDH1KD tx | HT1080NT lethal | IL-1B inflam inh | uPA generation | DT40 TDP1 no CPT | DT40 TDP1 CPT
O=C(CCNC(=O)c1ccco1)Nc1ccc(OC(F)(F)F)cc1 | 11% | -3% | 3 | 1% | 3% | -3%
Cc1cc(C)c(NC(=O)CS(=O)CC(=O)N2CCN(c3cccc(C)c3C)CC2)c(C)c1 (configuration not stated) | -12% | -6% | -27 | -7% | ? | ?
COc1cccc(-c2nn(C)c3sc(C(=O)N4CCOCC4)cc23)c1 | -13% | -7% | -5 | 12% | ? | -26%
O=C(c1ccc([N+](=O)[O-])o1)N1CCN(Cc2ccccc2)CC1 | -14% | -10% | -4 | ? | 26µM* | 15µM*
CCOC(=O)C1=CN(CC)S(=O)(=O)NC1CC (configuration not stated) | 7% | 2% | 46 | 0% | 6% | 8%
O=C(O)CC1=C(Nc2ccccc2)C(=O)N(c2ccccc2)C1c1ccc(Br)cc1 (configuration not stated) | -21% | -18% | -14 | -5% | -18% | 13%
Cc1ccc(S(=O)(=O)N2CCN(C(=O)c3c(-c4ccccc4)noc3C)CC2)c(C)c1 | 21% | 21% | 31 | 1% | ? | 18µM*
COc1ccccc1C(=O)Nc1ccc(Oc2nnc(-c3ccc(C)cc3)c3ccccc23)cc1 | 0% | -1% | ? | -8% | ? | ?
CCN(CCN(C)C)C(=O)c1ccc2c(c1NCCO)C(=O)c1ccccc1C2=O | ? | ? | -30 | -4% | 23µM* | ?
COc1cc(OC)c(C(=O)OCC(=O)Nc2cccc(S(=O)(=O)NC3=NCCCCC3)c2)cc1OC | 8% | -7% | 2 | 2% | ? | ?
COc1ccc(CNC(=O)c2c3c(nc4ccccc24)C(=O)N(C2CCCCC2)C3)c(OC)c1 | · | · | · | · | 3% | -2%
O=[N+]([O-])c1cccc(C=Nc2cccc3ccccc23)c1O | -6% | -28% | 10 | -2% | -21% | -6%
CCCc1nc(SCC(=O)N2CCCC2)c2ccccc2n1 | 0% | -2% | 1 | -9% | ? | -7%
COc1cc(CNC23CC4CC(CC(C4)C2)C3)ccc1OCc1ccccc1 | -5% | -15% | -17 | -2% | 21µM* | 29µM*
CSc1nc(N2CCOCC2)c2ccccc2n1 | -2% | 6% | 13 | · | -10% | -9%
Cc1ccc2cc(CCNS(=O)(=O)c3ccc(F)cc3)c(=O)[nH]c2c1 | 6% | 12% | -3 | 9% | 18µM* | 21µM*
Cn1cnnc1SCc1ccc(C(=O)N=Nc2c(O)n(Cc3ccc(Cl)cc3)c3ccccc23)cc1 | -30% | -18% | ? | ? | 10µM* | 21µM*
COc1ccc(-c2nc(CSCC(=O)N3CCN(C)CC3)c(C)o2)cc1OC | 0% | 7% | -2 | 2% | 0% | -5%
O=C(Nc1ccc(Cl)cc1)N1CCCN(Cc2ccccc2F)C1 | 13µM* | ? | ? | · | ? | 25µM*
COc1cc2c[n+](C)c3c4ccccc4ccc3c2cc1OC | 16µM* | ? | -112* | -5% | 1.5µM* | 1µM*
CCc1ccc2c(c1)NC(=O)C2(C)Cc1cccc(F)c1 (configuration not stated) | -12% | -10% | -1 | · | ? | ?
COCCNC(=O)C1(C)CCCN(C(=O)c2c(-c3ccccc3)noc2C)C1 (configuration not stated) | 19% | 2% | 6 | · | -12% | -3%
COc1ccc(NCC(=O)Nc2cccc(S(=O)(=O)N3CCCC3)c2)cc1Cl | -18% | -14% | -12 | ? | 13µM* | ?
COc1ccc2c(c1)C=C/C2=C\c1ccc(N(C)C)cc1 | · | · | · | · | ? | -70%
COc1ccc(CN(C)C(=O)Cn2cnc(C(=O)Nc3ccc(C)c(C)c3)n2)cc1OC | 2% | 3% | 23 | -20% | ? | 18µM*
SMILES | HT1080 IDH1KD tx | HT1080NT lethal | IL-1B inflam inh | uPA generation | DT40 TDP1 no CPT | DT40 TDP1 CPT
COc1ccc(/C=c2\s/c(=C/C(=O)c3ccc(C)cc3)[nH]c2=O)cc1OC | -5% | -1% | 9 | -1% | 18µM* | ?
CC(C)c1cc(C(=O)Nc2sc3c(c2C#N)CCC3)no1 | ? | -20%[9.24 µM] | 5 | · | 23µM* | ?
Cc1ccc(NC(=O)Cn2c(O)c(N=NC(=O)c3cc4ccccc4cc3O)c3ccccc32)cc1 | ? | 21µM* | -95* | 2% | 7.3µM* | 7.3µM*
CCNC(=O)C1(C)CCCN(Cc2cccc(Oc3ccccc3)c2)C1 (configuration not stated) | -4% | 9% | 6 | · | 21µM* | 18µM*
O=CC(=Cc1ccccc1)c1ccccc1 | 1% | -1% | -7 | · | ? | -4%
COc1cccc(C(=O)n2nc(-c3cccnc3)nc2NCc2ccc(F)cc2)c1 | · | · | · | · | ? | -18%
COc1ccc(Nc2nc(C)cc(=O)[nH]2)cc1 | 2% | 1% | 17 | 0% | -6% | -4%
Cc1ccnc(NC2c3ccccc3C(=O)N2Cc2ccccc2Cl)c1 (configuration not stated) | 5% | 15% | 38 | ? | 26µM* | ?
CC1(C)CC(NC(=O)c2cc(S(=O)(=O)N3CCOCC3)ccc2Cl)CC(C)(C)N1 | 2% | -1%[9.24 µM] | -12 | 13% | 3% | 12%
Brc1ccc(-c2nnc3c4ccccc4nc(N4CCOCC4)n23)cc1 | 11% | ? | 0 | 1% | ? | ?
CCCCC(=O)Nc1ccccc1C(=O)OCC(=O)c1ccc2c(c1)OCCO2 | -10% | -3% | -24 | -6% | ? | ?
Cc1noc(-c2ccc(NC(C)c3ccccc3)c([N+](=O)[O-])c2)n1 (configuration not stated) | · | · | · | · | 23µM* | 16µM*
CCCCNC(=O)c1ccccc1Cl | -1% | 5% | -12 | -3% | -19% | -10%
